From ChEMBL document CHEMBL1961873, “Compounds: GSK PKIS; Assays: Nanosyn kinase panel” (2012) come the findings set out here.

Assay [1] concerns the target Protein kinase C gamma type (Homo sapiens) (UniProt P05129). The following applies: at 1 µM.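 Also: each value is an averaged percent inhibition of the enzyme.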
Assay [2] concerns the target T1, Protein kinase C iota type (Homo sapiens) (UniProt P41743).
T1 sequence (whole entry): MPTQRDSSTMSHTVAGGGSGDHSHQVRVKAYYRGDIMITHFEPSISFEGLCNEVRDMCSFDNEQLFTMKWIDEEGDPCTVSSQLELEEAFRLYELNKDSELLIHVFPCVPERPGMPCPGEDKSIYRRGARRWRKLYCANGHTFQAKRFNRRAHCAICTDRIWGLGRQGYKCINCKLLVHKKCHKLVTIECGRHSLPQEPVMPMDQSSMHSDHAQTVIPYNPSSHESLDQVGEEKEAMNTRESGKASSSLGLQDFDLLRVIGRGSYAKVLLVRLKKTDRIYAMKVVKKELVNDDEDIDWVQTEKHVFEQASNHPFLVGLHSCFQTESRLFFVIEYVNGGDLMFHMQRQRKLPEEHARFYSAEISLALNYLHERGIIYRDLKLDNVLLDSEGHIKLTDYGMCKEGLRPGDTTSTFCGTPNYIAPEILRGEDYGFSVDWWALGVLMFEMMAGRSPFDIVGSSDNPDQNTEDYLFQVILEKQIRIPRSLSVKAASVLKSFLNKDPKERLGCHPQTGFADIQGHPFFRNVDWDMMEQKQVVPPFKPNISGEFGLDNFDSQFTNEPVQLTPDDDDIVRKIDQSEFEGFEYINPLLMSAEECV
The following applies: at 0.1 µM.

For assay [3], the target named is T1, Protein kinase C iota type (Homo sapiens). The following applies: at 1 µM.
The target in assay [4] is Protein kinase C theta type (Homo sapiens) (UniProt Q04759). The following applies: at 0.1 µM.
For assay [5] the target is unchanged. The following applies: at 1 µM.
For assay [6], the target named is Protein kinase C beta type (Homo sapiens) (UniProt P05771). The following applies: at 0.1 µM.
For assay [7] the target is unchanged. The following applies: at 1 µM.
Assay [8] has as its target T2, Serine/threonine-protein kinase D1 (Homo sapiens) (UniProt Q15139).
T2 sequence (whole entry): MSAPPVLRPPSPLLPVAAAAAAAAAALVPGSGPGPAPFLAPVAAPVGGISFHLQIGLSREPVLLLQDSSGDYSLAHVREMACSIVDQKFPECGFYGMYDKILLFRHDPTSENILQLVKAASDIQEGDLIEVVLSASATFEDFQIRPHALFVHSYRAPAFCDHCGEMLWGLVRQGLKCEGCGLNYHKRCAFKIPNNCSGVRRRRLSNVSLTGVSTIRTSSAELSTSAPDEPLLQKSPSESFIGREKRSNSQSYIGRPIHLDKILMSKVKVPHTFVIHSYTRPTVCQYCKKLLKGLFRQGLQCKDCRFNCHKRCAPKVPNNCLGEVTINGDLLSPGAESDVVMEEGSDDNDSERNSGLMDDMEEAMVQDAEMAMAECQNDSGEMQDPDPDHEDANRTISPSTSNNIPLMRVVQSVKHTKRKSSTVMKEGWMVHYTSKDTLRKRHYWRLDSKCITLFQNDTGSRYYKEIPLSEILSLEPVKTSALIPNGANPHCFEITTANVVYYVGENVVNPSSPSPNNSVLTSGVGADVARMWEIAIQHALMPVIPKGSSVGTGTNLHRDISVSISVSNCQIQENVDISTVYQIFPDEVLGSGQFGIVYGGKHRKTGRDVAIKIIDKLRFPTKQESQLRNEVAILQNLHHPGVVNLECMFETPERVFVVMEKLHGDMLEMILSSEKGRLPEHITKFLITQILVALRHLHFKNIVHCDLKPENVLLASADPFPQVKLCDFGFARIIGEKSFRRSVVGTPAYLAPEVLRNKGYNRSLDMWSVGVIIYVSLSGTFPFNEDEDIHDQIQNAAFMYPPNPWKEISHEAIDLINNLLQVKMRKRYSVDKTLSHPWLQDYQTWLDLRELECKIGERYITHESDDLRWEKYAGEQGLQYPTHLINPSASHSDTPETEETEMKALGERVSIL
The following applies: at 0.1 µM.

The target in assay [9] is T2, Serine/threonine-protein kinase D1 (Homo sapiens). The following applies: at 1 µM.
Assay [10] has as its target T3, Serine/threonine-protein kinase D2 (Homo sapiens) (UniProt Q9BZL6).
T3 sequence (whole entry): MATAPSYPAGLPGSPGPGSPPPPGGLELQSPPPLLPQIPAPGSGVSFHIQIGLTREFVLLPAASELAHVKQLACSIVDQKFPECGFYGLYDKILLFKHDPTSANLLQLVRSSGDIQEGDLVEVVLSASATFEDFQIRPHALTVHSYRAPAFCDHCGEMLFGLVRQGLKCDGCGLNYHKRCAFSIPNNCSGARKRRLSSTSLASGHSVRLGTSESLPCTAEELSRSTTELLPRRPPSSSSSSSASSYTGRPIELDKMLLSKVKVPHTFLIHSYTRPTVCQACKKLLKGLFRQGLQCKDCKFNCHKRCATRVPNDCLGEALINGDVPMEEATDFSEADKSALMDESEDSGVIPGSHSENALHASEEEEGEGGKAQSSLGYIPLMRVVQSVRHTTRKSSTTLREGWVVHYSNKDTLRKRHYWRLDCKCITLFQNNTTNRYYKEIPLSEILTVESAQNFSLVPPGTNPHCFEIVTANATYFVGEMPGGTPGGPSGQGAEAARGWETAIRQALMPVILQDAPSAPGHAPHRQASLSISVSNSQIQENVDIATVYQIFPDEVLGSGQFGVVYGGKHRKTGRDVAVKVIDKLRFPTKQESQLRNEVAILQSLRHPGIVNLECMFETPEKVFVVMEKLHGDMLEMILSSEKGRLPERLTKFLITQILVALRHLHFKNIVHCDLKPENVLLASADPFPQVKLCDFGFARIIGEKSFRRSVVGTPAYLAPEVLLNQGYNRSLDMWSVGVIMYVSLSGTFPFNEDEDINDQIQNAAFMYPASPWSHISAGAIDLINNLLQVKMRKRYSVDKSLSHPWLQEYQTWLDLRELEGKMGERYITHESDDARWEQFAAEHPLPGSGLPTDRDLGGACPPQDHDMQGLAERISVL
The following applies: at 0.1 µM.

Assay [11] addresses T3, Serine/threonine-protein kinase D2 (Homo sapiens). The following applies: at 1 µM.
For assay [12], the target named is T4, Serine/threonine-protein kinase D3 (Homo sapiens) (UniProt O94806).
T4 sequence (whole entry): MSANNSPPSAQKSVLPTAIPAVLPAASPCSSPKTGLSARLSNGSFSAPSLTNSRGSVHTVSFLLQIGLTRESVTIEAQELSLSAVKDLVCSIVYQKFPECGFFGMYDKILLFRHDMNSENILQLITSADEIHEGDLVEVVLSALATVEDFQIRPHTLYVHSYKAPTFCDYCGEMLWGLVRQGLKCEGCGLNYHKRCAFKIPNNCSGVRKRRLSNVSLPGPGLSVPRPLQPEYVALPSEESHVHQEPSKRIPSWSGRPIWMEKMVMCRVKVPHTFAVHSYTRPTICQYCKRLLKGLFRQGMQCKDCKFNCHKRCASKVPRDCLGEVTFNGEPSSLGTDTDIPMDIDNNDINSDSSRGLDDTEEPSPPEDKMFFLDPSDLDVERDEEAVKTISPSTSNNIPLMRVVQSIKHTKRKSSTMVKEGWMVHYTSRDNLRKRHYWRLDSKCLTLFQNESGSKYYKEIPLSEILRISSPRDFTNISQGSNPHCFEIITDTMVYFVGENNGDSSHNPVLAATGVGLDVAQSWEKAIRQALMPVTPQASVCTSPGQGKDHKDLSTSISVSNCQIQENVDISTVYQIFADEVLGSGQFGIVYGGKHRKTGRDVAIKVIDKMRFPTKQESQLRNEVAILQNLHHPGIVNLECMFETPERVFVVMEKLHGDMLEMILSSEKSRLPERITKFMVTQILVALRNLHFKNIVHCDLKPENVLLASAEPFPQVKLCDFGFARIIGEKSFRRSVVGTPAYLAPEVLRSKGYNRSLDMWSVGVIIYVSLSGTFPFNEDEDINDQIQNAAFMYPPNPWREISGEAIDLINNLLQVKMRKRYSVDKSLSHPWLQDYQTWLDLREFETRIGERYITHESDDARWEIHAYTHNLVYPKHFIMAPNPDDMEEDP
The following applies: at 0.1 µM.

Assay [13] concerns the target T4, Serine/threonine-protein kinase D3 (Homo sapiens). The following applies: at 1 µM.
Assay [14] concerns the target T5, cGMP-dependent protein kinase 1 (Homo sapiens) (UniProt Q13976).
T5 sequence (whole entry): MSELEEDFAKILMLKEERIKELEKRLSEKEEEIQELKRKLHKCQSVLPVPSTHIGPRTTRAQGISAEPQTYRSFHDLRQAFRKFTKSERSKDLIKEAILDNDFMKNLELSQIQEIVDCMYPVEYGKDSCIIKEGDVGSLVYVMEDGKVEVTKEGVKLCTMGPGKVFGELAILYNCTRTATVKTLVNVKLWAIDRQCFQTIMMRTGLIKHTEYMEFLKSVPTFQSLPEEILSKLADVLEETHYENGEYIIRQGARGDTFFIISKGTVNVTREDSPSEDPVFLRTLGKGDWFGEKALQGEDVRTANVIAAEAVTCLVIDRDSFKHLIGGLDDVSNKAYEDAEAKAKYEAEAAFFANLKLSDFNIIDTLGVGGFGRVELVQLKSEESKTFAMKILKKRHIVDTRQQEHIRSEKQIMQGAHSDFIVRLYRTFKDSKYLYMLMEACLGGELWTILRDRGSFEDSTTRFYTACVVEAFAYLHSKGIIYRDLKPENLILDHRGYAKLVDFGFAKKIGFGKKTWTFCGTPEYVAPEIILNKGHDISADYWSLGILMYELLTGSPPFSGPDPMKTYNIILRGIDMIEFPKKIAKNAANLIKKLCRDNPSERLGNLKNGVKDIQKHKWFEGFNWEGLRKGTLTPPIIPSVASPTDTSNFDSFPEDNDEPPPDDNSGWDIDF
The following applies: at 0.1 µM.

Assay [15] deals with T5, cGMP-dependent protein kinase 1 (Homo sapiens). The following applies: at 1 µM.
The target of assay [16] is T6, cGMP-dependent protein kinase 2 (Homo sapiens) (UniProt Q13237).
T6 sequence (whole entry): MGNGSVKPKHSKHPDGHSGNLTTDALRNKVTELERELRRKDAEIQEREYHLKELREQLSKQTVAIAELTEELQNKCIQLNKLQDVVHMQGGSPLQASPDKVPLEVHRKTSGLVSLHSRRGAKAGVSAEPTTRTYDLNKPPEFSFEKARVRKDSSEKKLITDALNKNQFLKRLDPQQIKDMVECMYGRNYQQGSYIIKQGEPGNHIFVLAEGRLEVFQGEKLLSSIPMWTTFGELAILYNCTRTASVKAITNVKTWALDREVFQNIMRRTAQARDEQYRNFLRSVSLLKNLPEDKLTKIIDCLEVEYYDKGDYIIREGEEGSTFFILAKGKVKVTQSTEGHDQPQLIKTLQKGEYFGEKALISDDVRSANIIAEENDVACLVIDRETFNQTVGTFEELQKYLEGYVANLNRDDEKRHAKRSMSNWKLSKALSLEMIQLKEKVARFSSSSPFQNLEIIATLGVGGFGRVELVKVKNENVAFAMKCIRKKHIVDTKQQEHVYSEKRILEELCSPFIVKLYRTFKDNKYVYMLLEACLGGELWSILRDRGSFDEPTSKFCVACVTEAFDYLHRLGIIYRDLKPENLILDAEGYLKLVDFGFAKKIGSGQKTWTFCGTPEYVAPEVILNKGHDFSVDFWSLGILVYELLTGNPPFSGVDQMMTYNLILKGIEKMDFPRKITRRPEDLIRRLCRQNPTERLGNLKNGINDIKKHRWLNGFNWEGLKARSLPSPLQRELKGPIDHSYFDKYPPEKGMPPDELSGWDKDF
The following applies: at 0.1 µM.

For assay [17], the target named is T6, cGMP-dependent protein kinase 2 (Homo sapiens). The following applies: at 1 µM.
In assay [18] the target is T7, cAMP-dependent protein kinase catalytic subunit PRKX (Homo sapiens) (UniProt P51817).
T7 sequence (whole entry): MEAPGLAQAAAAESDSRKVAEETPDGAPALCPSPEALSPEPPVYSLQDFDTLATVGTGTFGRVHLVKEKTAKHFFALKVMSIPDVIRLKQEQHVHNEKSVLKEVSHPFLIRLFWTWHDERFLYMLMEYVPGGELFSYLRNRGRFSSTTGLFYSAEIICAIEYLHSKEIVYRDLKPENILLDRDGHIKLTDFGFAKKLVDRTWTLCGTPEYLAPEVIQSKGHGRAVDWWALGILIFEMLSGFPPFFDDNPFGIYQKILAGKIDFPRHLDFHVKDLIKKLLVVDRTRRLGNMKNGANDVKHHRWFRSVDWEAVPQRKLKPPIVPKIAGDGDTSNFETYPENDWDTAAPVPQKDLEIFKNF
The following applies: at 0.1 µM.

The target of assay [19] is T7, cAMP-dependent protein kinase catalytic subunit PRKX (Homo sapiens). The following applies: at 1 µM.
The target in assay [20] is Rho-associated protein kinase 1 (Homo sapiens) (UniProt Q13464). The following applies: at 0.1 µM.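 Also: values are mean percent inhibition of ROCK1.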

Molecules are shown by their SMILES.

Protein kinase C beta type (Homo sapiens), sequence (P05771 2-671 limits assumed): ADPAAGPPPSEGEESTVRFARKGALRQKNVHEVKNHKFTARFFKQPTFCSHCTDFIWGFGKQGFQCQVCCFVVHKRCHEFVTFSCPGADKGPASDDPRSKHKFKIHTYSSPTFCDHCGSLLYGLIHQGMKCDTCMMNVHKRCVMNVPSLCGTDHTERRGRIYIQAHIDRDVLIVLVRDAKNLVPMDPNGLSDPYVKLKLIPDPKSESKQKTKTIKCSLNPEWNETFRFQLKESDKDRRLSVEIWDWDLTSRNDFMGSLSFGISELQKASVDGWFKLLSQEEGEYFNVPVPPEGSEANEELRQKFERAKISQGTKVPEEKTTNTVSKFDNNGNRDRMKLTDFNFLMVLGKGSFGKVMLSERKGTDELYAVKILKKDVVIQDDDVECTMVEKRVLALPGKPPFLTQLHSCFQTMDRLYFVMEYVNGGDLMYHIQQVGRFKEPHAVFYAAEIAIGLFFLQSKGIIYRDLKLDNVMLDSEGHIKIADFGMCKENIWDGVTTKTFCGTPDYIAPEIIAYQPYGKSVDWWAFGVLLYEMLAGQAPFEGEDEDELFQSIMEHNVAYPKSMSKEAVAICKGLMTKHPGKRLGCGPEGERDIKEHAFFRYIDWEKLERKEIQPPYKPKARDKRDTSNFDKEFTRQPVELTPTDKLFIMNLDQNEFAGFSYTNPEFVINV
Protein kinase C theta type (Homo sapiens), sequence (Q04759 whole entry, looked up): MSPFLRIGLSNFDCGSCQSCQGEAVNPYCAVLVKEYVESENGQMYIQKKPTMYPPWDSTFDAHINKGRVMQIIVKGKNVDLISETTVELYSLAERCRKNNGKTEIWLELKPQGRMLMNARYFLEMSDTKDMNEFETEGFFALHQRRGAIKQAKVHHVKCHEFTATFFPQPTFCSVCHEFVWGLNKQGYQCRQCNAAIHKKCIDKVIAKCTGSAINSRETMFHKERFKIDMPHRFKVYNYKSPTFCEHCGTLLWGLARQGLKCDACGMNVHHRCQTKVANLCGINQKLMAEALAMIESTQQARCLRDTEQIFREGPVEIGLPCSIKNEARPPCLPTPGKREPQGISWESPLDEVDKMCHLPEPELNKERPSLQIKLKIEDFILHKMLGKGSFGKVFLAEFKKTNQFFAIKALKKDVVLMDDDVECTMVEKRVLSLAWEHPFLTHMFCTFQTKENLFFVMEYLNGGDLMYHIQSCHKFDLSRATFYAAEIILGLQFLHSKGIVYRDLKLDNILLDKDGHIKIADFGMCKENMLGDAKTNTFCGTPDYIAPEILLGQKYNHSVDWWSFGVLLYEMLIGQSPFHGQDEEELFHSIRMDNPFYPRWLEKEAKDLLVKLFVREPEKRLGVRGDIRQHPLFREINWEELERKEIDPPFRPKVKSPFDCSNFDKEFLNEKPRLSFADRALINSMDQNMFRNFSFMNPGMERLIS
Rho-associated protein kinase 1 (Homo sapiens), sequence (Q13464 2-1354 limits assumed): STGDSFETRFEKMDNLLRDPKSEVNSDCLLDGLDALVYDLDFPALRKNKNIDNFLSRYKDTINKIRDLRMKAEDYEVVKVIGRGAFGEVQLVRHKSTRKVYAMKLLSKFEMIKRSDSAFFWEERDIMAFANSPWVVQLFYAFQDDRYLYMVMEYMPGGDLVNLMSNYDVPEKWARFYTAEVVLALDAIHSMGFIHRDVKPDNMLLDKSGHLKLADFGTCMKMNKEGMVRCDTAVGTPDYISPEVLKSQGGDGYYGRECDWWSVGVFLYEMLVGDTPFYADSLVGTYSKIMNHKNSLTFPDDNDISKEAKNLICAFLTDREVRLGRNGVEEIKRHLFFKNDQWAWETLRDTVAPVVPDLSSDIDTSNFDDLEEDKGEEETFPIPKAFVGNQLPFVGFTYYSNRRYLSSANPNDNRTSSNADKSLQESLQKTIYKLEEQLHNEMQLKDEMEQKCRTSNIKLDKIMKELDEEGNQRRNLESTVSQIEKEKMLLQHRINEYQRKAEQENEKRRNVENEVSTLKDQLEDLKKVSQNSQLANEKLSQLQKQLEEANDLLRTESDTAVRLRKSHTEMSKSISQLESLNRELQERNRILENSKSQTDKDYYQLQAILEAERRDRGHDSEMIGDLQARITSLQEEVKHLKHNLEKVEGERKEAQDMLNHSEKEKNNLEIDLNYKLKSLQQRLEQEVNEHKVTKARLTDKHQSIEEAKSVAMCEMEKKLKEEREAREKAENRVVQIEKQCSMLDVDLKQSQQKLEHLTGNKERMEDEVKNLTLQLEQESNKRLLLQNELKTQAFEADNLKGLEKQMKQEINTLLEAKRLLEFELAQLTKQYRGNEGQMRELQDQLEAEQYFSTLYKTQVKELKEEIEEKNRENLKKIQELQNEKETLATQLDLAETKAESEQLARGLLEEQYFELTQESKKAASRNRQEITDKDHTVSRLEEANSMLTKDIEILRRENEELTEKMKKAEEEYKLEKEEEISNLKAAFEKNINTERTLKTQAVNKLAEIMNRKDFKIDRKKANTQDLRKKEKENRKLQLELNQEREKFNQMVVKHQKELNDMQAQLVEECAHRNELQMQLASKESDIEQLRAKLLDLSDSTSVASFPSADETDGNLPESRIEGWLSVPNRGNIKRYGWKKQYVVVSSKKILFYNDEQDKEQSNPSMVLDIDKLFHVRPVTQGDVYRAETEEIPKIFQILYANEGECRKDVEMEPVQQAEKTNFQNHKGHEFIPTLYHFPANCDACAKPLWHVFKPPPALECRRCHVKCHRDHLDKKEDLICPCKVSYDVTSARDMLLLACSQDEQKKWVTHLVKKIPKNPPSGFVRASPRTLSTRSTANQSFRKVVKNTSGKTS

For the molecule `Clc1ccc(-c2nn3ncccc3c2-c2ccnc(Nc3ccccc3)n2)cc1`, the inhibition in assay [1] is -1.39%; in [2], 0.23%; in [3] it was 0.46%; in [4], 0.91%; in assay [5], -0.72%; in assay [6], -0.06%. Besides, the inhibition in assay [7] was 3.99%; in assay [8] it was 1.65%; in [9] it was 2.76%; in [10] it was 1.23%; in assay [11], 2.67%; in assay [12], 1.78%. The inhibition in assay [13] amounted to 4.14%; in assay [14], 3.3%; in assay [15] it was 5.54%; in assay [16], 1.46%; in assay [17] it was 3.41%; in assay [18] it was 2.16%. For the same molecule, the inhibition in assay [19] stood at 2.02%; in [20] it was 2.28%.

As for `Cc1ccc(O)cc1Nc1ccnc2cc(-c3ccccn3)ccc12`, the inhibition came out at 4.48% in assay [1]; 2.29% in [2]; 4.56% in assay [3]; 2.6% in assay [4]; 1.93% in assay [5]; 1.13% in [6]. For the same molecule, the inhibition was 1.55% in assay [7]; 5.06% in assay [8]; 28.9% in assay [9]; 6.27% in assay [10]; 34.9% in assay [11]; 5.74% in assay [12]. Also, the inhibition worked out at 18.9% in [13]; 3.58% in assay [14]; 1.99% in [15]; 1.7% in assay [16]; 3.8% in assay [17]; 1.87% in [18]. In addition, the inhibition is -2.49% in assay [19] and 0.91% in assay [20].
